Screening data as filed in PubChem.
Compounds with a hit are over-represented: about 1.9% of the library has one in this group of screens.
MsrA inh: bovine MsrA enzyme inhibitors, primary screen, biochemical, absorbance, HTS; 360,000 tested, 0.75% active; inhibition, % at 15.5 µM; purified bovine MsrA, absorbance read-out; AID 651718, 2012; Methionine sulfoxide reductase A (Bos taurus); in the data active = inhibition above about 4.5%;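 also: 0% = vehicle wells with enzyme and 100% = reference inhibitor wells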
MsrA act: bovine MsrA enzyme activators, primary screen, biochemical, absorbance, HTS; Methionine sulfoxide reductase A (Bos taurus); purified bovine MsrA, absorbance read-out; activation, % at 10.6 µM; 360,000 tested, 0.3% active; AID 602163, 2012; in the data active = activation above about 7.5%;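 also: 0% = vehicle and 100% = reference activator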
PLC-beta3 inh: human PLC-beta3 inhibitors, primary screen, biochemical, fluorescence | 1-phosphatidylinositol 4,5-bisphosphate phosphodiesterase beta-3 (Homo sapiens), Q01970 | Purified PLC-beta3, fluorogenic substrate | inhibition, % at 12.2 µM | 370,000 tested, 0.18% active | AID 720704, 2013;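 also: 0% = median of compound wells on plate and 100% = full blocker control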
PLCg1 inh: PLC-gamma1 enzyme inhibitors, primary screen, biochemical, fluorescence, purified enzyme; fluorogenic substrate; inhibition, % at 12.2 µM; 370,000 tested, 0.84% active; AID 720700, 2013; in the data active = inhibition above about 9.5%
Target sequence (P19174 whole entry, looked up): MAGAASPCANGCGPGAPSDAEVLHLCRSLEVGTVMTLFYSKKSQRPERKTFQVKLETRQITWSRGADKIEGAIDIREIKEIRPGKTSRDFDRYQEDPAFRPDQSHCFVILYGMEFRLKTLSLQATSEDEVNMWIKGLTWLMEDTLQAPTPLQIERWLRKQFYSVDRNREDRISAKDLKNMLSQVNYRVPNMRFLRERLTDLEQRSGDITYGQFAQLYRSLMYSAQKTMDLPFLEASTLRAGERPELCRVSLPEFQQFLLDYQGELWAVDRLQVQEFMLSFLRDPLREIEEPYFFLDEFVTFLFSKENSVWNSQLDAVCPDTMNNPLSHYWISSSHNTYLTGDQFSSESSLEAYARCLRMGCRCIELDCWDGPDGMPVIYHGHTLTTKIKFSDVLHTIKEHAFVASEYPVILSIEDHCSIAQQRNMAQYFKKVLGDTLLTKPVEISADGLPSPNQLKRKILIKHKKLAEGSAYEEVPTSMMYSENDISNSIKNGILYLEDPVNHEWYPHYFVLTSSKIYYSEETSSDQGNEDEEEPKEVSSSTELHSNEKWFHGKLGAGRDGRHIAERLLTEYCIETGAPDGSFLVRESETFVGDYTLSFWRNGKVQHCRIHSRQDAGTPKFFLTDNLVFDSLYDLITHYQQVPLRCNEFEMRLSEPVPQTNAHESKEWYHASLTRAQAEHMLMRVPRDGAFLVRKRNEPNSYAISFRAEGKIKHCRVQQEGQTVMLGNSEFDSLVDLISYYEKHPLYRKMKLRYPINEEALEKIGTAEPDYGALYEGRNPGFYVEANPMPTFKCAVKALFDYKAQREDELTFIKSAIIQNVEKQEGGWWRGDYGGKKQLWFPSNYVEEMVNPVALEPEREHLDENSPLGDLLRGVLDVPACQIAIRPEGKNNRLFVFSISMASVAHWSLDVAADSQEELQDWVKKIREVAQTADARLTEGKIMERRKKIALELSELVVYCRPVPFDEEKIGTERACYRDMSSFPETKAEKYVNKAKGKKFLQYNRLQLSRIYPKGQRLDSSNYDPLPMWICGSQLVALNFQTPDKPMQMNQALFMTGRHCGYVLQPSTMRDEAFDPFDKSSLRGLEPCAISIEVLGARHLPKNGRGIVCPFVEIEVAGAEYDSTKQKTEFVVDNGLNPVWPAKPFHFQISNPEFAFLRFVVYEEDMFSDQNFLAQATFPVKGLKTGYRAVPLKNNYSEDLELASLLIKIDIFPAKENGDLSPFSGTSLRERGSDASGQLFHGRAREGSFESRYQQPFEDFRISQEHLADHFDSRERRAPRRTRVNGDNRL
PLCg1 ctr: PLC-gamma1 enzyme inhibitors, counter-screen for PLC-beta3 inhibitor project, biochemical, fluorescence; shares compounds with PLCg1 inh; purified PLC-gamma1, fluorogenic substrate; 3,300 tested, 3.1% active; inhibition, % at 12.3 µM; in the data active = inhibition above about 9.5%
PLCbeta3 conf: PLC-beta3 inhibitor confirmation, biochemical, fluorescence, purified enzyme | AID 743261, 2014 | 3,300 tested, 1% active | inhibition, % at 12.3 µM | shares compounds with PLCg1 inh | fluorogenic substrate fluorescence
An asterisk follows results filed as active. Rule as the data show it, unless noted: active = inhibition above about 11%; inactive = the rest.

What do the screens show for `C[C@H](NC(=O)c1ccc(Br)cc1)C(=O)NCc1ccc(S(N)(=O)=O)cc1`?
MsrA inh: 1; MsrA act: 0; PLC-beta3 inh: 6; PLCg1 inh: 9.6*; PLCg1 ctr: -2; PLCbeta3 conf: -3

How did COc1cccc(N2CCN(CC(=O)NCc3ccco3)CC2)c1 do in these assays?
PLC-beta3 inh: -7; PLCg1 inh: -1

Results for CCCCn1nnnc1C(c1ccccc1)N1CCN(c2cccc(C(F)(F)F)n2)CC1 (stereo unspecified) ?
MsrA inh: 2; MsrA act: 0; PLC-beta3 inh: -1; PLCg1 inh: 10*; PLCg1 ctr: -8; PLCbeta3 conf: -8

Results for CCc1cc(C(=O)c2ccc(OC)cc2)c(NC(=O)CC(C)(C)CC(=O)O)s1 ?
MsrA inh: 2; MsrA act: -10; PLC-beta3 inh: -8; PLCg1 inh: -5

How did COc1ccccc1C(=O)N(C)c1nnc(-c2ccccc2)s1 do in these assays?
MsrA inh: 2; MsrA act: -3; PLC-beta3 inh: 4; PLCg1 inh: 9.7*; PLCg1 ctr: -1; PLCbeta3 conf: 2

What do the screens show for `CC(C)OC(=O)[C@@H](Cc1ccccc1)N[C@H](/C=C/c1ccccc1)[C@@H](O)Cc1ccccc1`?
MsrA inh: 1; PLC-beta3 inh: 2; PLCg1 inh: 5

How did CC(=O)c1c(C)[nH]c(C(=O)OCC(=O)Nc2ccc(C)cc2[N+](=O)[O-])c1C do in these assays?
MsrA inh: 2; MsrA act: -9; PLC-beta3 inh: 3; PLCg1 inh: 6

What do the screens show for `COc1ccc(S[C@@H](CCN2CC[C@H](C)CCC2=O)c2ccccc2)cc1`?
MsrA inh: 1; MsrA act: -2; PLC-beta3 inh: 7; PLCg1 inh: 9.7*; PLCg1 ctr: -6; PLCbeta3 conf: -3

How did C#CCN(CC=C)C(=O)c1ccc2nc(C3CCCCC3)oc2c1 do in these assays?
MsrA inh: 1; MsrA act: -4; PLC-beta3 inh: 0; PLCg1 inh: 9.5*; PLCg1 ctr: -5; PLCbeta3 conf: -3

Results for O=C(O)CS(=O)CC(=O)Nc1cccc(C(F)(F)F)c1 (stereo unspecified) ?
MsrA inh: 0; MsrA act: -4; PLC-beta3 inh: 2; PLCg1 inh: 20*; PLCg1 ctr: 25*; PLCbeta3 conf: -2

What do the screens show for `O=C1C(SCCO)=C(SCCO)C(=O)c2ccccc21`?
MsrA inh: 1; MsrA act: 0; PLC-beta3 inh: -18; PLCg1 inh: -4

What do the screens show for `Cc1nonc1C1CCCN1Cc1cn[nH]c1-c1ccc2c(c1)OCO2` (stereo unspecified)?
MsrA inh: 1; MsrA act: -2; PLC-beta3 inh: -8; PLCg1 inh: -2

What do the screens show for `COc1ccc(NC(=O)c2cc(-c3cc(F)ccc3OC(C)C)n[nH]2)cc1OC`?
MsrA inh: -1; MsrA act: -2; PLC-beta3 inh: 2; PLCg1 inh: 2

Results for NC(Cc1ccc(C(F)(F)F)cc1)c1csc(NC(=O)NCCc2ccccc2)n1 (stereo unspecified) ?
MsrA inh: -2; MsrA act: -3; PLC-beta3 inh: -3; PLCg1 inh: 12*; PLCg1 ctr: -7; PLCbeta3 conf: 1

Results for CCCCn1c(CCCNC(=O)c2ccco2)nc2ccccc21 ?
MsrA inh: 1; MsrA act: -3; PLC-beta3 inh: 4; PLCg1 inh: 12*; PLCg1 ctr: -6; PLCbeta3 conf: -6

How did Cc1ccc(Cl)cc1N1CCN(C(=O)C2CCCN(S(=O)(=O)c3cnc[nH]3)C2)CC1 (stereo unspecified) do in these assays?
MsrA inh: -1; MsrA act: -3; PLC-beta3 inh: 2; PLCg1 inh: 1

What do the screens show for `CC(C)(C)NC(=O)NC(=O)COC(=O)Cc1c(Cl)cccc1Cl`?
MsrA inh: 0; MsrA act: 0; PLC-beta3 inh: -5; PLCg1 inh: 9.8*; PLCg1 ctr: -1; PLCbeta3 conf: 2

What do the screens show for `CS(=O)(=O)N1C[C@]2(c3ccccc3)CC1Cc1ccccc12`?
PLC-beta3 inh: 3; PLCg1 inh: 2

What do the screens show for `COC(=O)COc1ccc(S(=O)(=O)NCc2ccco2)cc1Cl`?
MsrA inh: 1; MsrA act: 2; PLC-beta3 inh: 10; PLCg1 inh: 11*; PLCg1 ctr: -3; PLCbeta3 conf: -6

Results for CCOc1ccc2[nH]c(C(=O)N/N=C/c3ccc(OC)cc3)cc2c1 ?
MsrA inh: 4; MsrA act: -6; PLC-beta3 inh: -175; PLCg1 inh: -114

Results for COc1ccc2c(c1)OC(=O)CC2c1cc(OC)c(OC)c(OC)c1 (stereo unspecified) ?
MsrA inh: 1; MsrA act: -3; PLC-beta3 inh: 8; PLCg1 inh: 11*; PLCg1 ctr: -4; PLCbeta3 conf: -11

How did Cc1c(CN(C)C(=O)c2ccc(Br)o2)cnn1C do in these assays?
MsrA inh: 1; MsrA act: -1; PLC-beta3 inh: 5; PLCg1 inh: 12*; PLCg1 ctr: -7; PLCbeta3 conf: -5

What do the screens show for `O=c1sc(N2CCN(c3ccccc3F)CC2)nc2ccsc12`?
MsrA inh: 0; MsrA act: -1; PLC-beta3 inh: 1; PLCg1 inh: -2

Results for Cc1ccc(S[C@@H](CCN2CC[C@H](C)CCC2=O)c2ccccc2)cc1 ?
MsrA inh: 0; MsrA act: -6; PLC-beta3 inh: 1; PLCg1 inh: -2

Results for O=C(OCc1cc(=O)n2ccsc2n1)C1(c2ccccc2)CC1 ?
MsrA inh: 2; MsrA act: -1; PLC-beta3 inh: -5; PLCg1 inh: 0

What do the screens show for `CCCCNC(=O)N(C)c1nncnc1C(=O)NC`?
MsrA inh: -1; MsrA act: -13; PLC-beta3 inh: 3; PLCg1 inh: 2

How did C[C@@H]1CCC(=O)N(CC[C@H](Sc2ccc(Br)cc2)c2ccccc2)CC1 do in these assays?
MsrA inh: 1; MsrA act: -1; PLC-beta3 inh: 5; PLCg1 inh: 5

What do the screens show for `O=C(CCc1ccccc1)Oc1ccccc1[N+](=O)[O-]`?
MsrA inh: 1; PLC-beta3 inh: 9; PLCg1 inh: 13*; PLCg1 ctr: -8; PLCbeta3 conf: 0

What do the screens show for `CCCCC(=O)N/N=C/c1sccc1C`?
MsrA inh: 2; MsrA act: -2; PLC-beta3 inh: 4; PLCg1 inh: 2
